Experimental data reported in PubChem BioAssay AID504366 (National Center for Advancing Translational Sciences (NCATS), 2011).
Active and inactive are the calls of the source. The call rests on the fitted dose curve.

Test: Immunofluorescence assay for KAP-1 phosphorylation on Ser824 for Identifying a Potential Treatment of Ataxia-Telangiectasia: SAR for Probe
Conditions: F2112 A-T fibroblasts, pKAP-1 S824 immunofluorescence
Description: NIH Chemical Genomics Center [NCGC] NIH Molecular Libraries Probe Centers Network [MLPCN] MLPCN Grant: MH089030-01 Assay Submitter (PI): Wei Zheng and Yosef Shiloh Ataxia-telangiectasia (A-T) is a devastating and progressive disease for which, there is no cure. Although A-T is a multisystem disease, it is stereotyped characterized by its neurological symptoms such as truncal ataxia, due to cerebellar cortical degeneration of the Purkinje and granule cells. Other symptoms of A-T are telangiectasias (dilated blood vessels), primary immunodeficiency, marked sensitivity to ionizing radiation (IR), chromosomal instability and predisposition to cancer. The underlying genetic cause of A-T is null mutations in the ATM (A-T mutated) gene. ATM is a nuclear serine/threonine kinase that functions as a master regulator of the cellular responses to double strand breaks (DSBs) in the DNA. Upon activation by DSBs, ATM phosphorylates a plethora of downstream targets, including KAP-1 on […]. KAP-1 phosphorylation occurs shortly in response to DSBs and mediates global chromatin relaxation, which facilitates DSB repair. To screen for small molecules that will compensate for the loss of ATM in cells derived from A-T patients, we monitored KAP-1 phosphorylation as a readout for ATM-like activity using an AlphaLISA assay.
qHTS Assay Protocol: 1. […] Plates are the read on InCell.

| Compound | Potency |
| --- | --- |
| CC(=O)c1c(O)c(C)c(O)c(Cc2c(O)c3c(c(C(=O)/C=C/c4ccccc4)c2O)OC(C)(C)C=C3)c1O | 10 µM (active) |
